Assay results as given in PubChem BioAssay (NCATS).
The source made the active and inactive calls. The call rests on the fitted dose curve.
Potency means the concentration at half of the fitted maximal effect.

Each compound was assayed against Catechol O-methyltransferase (Homo sapiens) (UniProt P21964) (assay: Confirmatory Screen for Target Class Profiling of Small Molecule Inhibitors of Methyltransferases (AID 1745852; on activity change, negative = inhibition: on the % scale 0 is the no-effect control and ±100 the full control effect)). Settings: MTase-Glo luminescence, SAH detection, recombinant enzyme; measured here: COMT max response; stronger effect = lower value.
Catechol O-methyltransferase (Homo sapiens), sequence (P21964 whole entry, looked up): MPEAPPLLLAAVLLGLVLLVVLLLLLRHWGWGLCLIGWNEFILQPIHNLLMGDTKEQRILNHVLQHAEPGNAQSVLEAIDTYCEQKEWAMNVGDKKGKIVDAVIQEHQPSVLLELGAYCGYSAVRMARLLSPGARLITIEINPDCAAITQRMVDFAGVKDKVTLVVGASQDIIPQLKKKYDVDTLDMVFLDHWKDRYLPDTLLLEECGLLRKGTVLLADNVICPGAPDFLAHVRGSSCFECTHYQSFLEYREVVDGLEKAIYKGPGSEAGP
In the case of `COC(=O)C1=CO[C@@H](O[C@@H]2O[C@H](CO[C@@H]3O[C@H](COC(=O)/C=C/c4cc(OC)c(O)c(OC)c4)[C@@H](O)[C@H](O)[C@H]3O)[C@@H](O)[C@H](O)[C@H]2O)[C@@H]2C(CO)=CC[C@H]12`, the activity is reported as -63.8%.
With `C=C(C(=O)O)C1CC(O)C2(C)CCCC(=C)C2C1` (stereo not drawn) the activity was -51%.
`C=C[C@H]1[C@H](O[C@@H]2O[C@H](CO)[C@@H](O)[C@H](O)[C@H]2O)OC=C(C(=O)OC)[C@H]1CCOC(=O)c1cc(O)c(O)c(O)c1` showed an activity of -67.5%.
Work on `CC1=C(CCC(C)O[C@@H]2O[C@H](CO)[C@@H](O)[C@H](O)[C@H]2O)C(C)(C)CCC1=O` (stereo partly drawn) yielded an activity of -64%.
`CCC(C)C(=O)OC1CC(O)C23C4OCC5(C(O)CC2C1(C)C(O)O4)C3C(=O)C(O)C1(C)C(O)(c2ccoc2)CC2OC251` (stereo not drawn) gave an activity of -73%.
Compound `CC1(C)CC[C@]2(C(=O)O[C@@H]3O[C@H](CO)[C@@H](O)[C@H](O)[C@H]3O)CC[C@]3(C)C(=CCC4[C@@]5(C)C[C@@H](O)[C@H](O)[C@@](C)(CO)C5CC[C@]43C)C2[C@@H]1O` (stereo partly drawn) has an activity of -79.9%.
Work on `CCCCc1nc2cc(/C=C/C(=O)NO)ccc2n1CCN(CC)CC` yielded an activity of -23.3%.
In the case of `CC1=CC(=O)C2(OC3OC(C)C(O)C(OC(=O)/C=C/c4ccccc4)C3O)C=COC(OC3OC(CO)C(O)C(O)C3O)C12` (stereo not drawn), the activity is reported as -48.2%.
Compound `Cc1nc([C@](C)(O)CO)sc1-c1cnc(N)c(O[C@H](C)c2cc(F)ccc2-n2nccn2)c1` has an activity of -59.6%.
`C=C1C(=O)O[C@@H]2/C=C(\C)C(=O)/C=C/[C@](C)(O)C[C@@H](OC(=O)C(C)C)[C@@H]12` showed an activity of -80.2%.
With `COc1cc2c(cc1OC)N1C(=O)C[C@]34C=CCN5CC[C@@H]2[C@@H](CC3)[C@]514` the activity was -18.8%.
For `CC(O)(CC(=O)O)CC(=O)OCc1ccc(O[C@@H]2O[C@H](CO)[C@@H](O)[C@H](O)[C@H]2O)cc1` (stereo partly drawn), the activity was -58.1%.
For `CC1(C)[C@@H](O)CC[C@]2(C)[C@H]3CC=C4[C@@H]5C[C@](C)(C(=O)O)CC[C@]5(C)CC[C@@]4(C)[C@]3(C)CC[C@@H]12`, the activity was -16.8%.

What follows are compounds tested against Guanidinoacetate N-methyltransferase (Homo sapiens) (UniProt Q14353) in the same assay as above. Settings: MTase-Glo luminescence, SAH detection, recombinant enzyme; activity change, negative = inhibition: at 57.3 µM (top of the series) unless noted; series mostly up to 57.3 µM.
`CC1=C(C(=O)OCc2ccccc2)C(c2ccc(-c3ccccc3)cc2)NC(=O)N1CCCCCC(=O)O` (stereo not drawn) was tested, and the activity change, negative = inhibition was 0%.
Compound `C=C1C(=O)OC2C1CCC(=C)C1CC(OC(C)=O)C(=C)C12` (stereo not drawn) has an activity change, negative = inhibition of -10.4%.
Work on `CC(C)=CCC(O)/C(C)=C/CO[C@@H]1O[C@H](CO)[C@@H](O)[C@H](O)[C@H]1O` (stereo partly drawn) yielded an activity change, negative = inhibition of 0%.
Compound `C=C[C@H]1[C@H](O[C@@H]2O[C@H](CO)[C@@H](O)[C@H](O)[C@H]2O)OC=C(C(=O)OC)[C@H]1C/C=C(/C=O)[C@@H]1C(C(=O)OC)=CO[C@@H](O[C@@H]2O[C@H](CO)[C@@H](O)[C@H](O)[C@H]2O)[C@@H]1C=C` has an activity change, negative = inhibition of 0% [at 19.1 µM].
Compound `CC1CCC2(CO)C(C(=O)O)=CCCC2C1(C)CCc1ccoc1` (stereo not drawn) has an activity change, negative = inhibition of 0%.
In the case of `Cc1cc(O)c(-c2ccc([C@@H](C)CN(C)C)cc2)c2c1[nH]c(=O)c1sccc12`, the activity change, negative = inhibition is reported as -6.59%.
`CN(C)C/C=C/C(=O)Nc1cccc(C(=O)Nc2cccc(Nc3ncc(Cl)c(-c4c[nH]c5ccccc45)n3)c2)c1` gave an activity change, negative = inhibition of 1.16%.
`Cc1cc(=O)oc2c(C=O)c(O)ccc12` was tested, and the Potency was 17.1 µM (active).
With `CC/C=C\CCO[C@@H]1O[C@H](CO)[C@@H](O)[C@H](O)[C@H]1O` the activity change, negative = inhibition was 0%.
Work on `O=C(/C=C/c1ccccc1)OC[C@]12O[C@H]1[C@@H](O)[C@@H]1C=CO[C@@H](O[C@@H]3O[C@H](CO)[C@@H](O)[C@H](O)[C@H]3O)[C@@H]12` yielded an activity change, negative = inhibition of -7.11% [at 29.8 µM].
With `Cc1ccc([N+](=O)[O-])cc1S(=O)(=O)N(C)/N=C/c1cnc2ccc(Br)cn12` the Potency was 30.4 µM (active).
Work on `C=C1C(=O)OC2/C=C(\CO)CC/C=C(\C=O)CC(OC(=O)CC(C)C)C12` (stereo not drawn) yielded an activity change, negative = inhibition of -0.648%.
`COC(=O)C1=CO[C@@H](O[C@@H]2O[C@H](CO[C@@H]3O[C@H](COC(=O)/C=C/c4cc(OC)c(O)c(OC)c4)[C@@H](O)[C@H](O)[C@H]3O)[C@@H](O)[C@H](O)[C@H]2O)[C@@H]2C(CO)=CC[C@H]12` gave an activity change, negative = inhibition of -1.94% [at 19.1 µM].
In the case of `C=C(C(=O)O)C1CC(O)C2(C)CCCC(=C)C2C1` (stereo not drawn), the activity change, negative = inhibition is reported as 0%.
In the case of `C=C[C@H]1[C@H](O[C@@H]2O[C@H](CO)[C@@H](O)[C@H](O)[C@H]2O)OC=C(C(=O)OC)[C@H]1CCOC(=O)c1cc(O)c(O)c(O)c1`, the activity change, negative = inhibition is reported as 1.49% [at 29.8 µM].
`CC1=C(CCC(C)O[C@@H]2O[C@H](CO)[C@@H](O)[C@H](O)[C@H]2O)C(C)(C)CCC1=O` (stereo partly drawn) showed an activity change, negative = inhibition of -3.78%.
Compound `CCC(C)C(=O)OC1CC(O)C23C4OCC5(C(O)CC2C1(C)C(O)O4)C3C(=O)C(O)C1(C)C(O)(c2ccoc2)CC2OC251` (stereo not drawn) has an activity change, negative = inhibition of -8.15% [at 19.1 µM].
`CC1(C)CC[C@]2(C(=O)O[C@@H]3O[C@H](CO)[C@@H](O)[C@H](O)[C@H]3O)CC[C@]3(C)C(=CCC4[C@@]5(C)C[C@@H](O)[C@H](O)[C@@](C)(CO)C5CC[C@]43C)C2[C@@H]1O` (stereo partly drawn) was tested, and the activity change, negative = inhibition was -0.535% [at 19.1 µM].
Work on `CCCCc1nc2cc(/C=C/C(=O)NO)ccc2n1CCN(CC)CC` yielded an activity change, negative = inhibition of 4.34%.
Work on `CC1=CC(=O)C2(OC3OC(C)C(O)C(OC(=O)/C=C/c4ccccc4)C3O)C=COC(OC3OC(CO)C(O)C(O)C3O)C12` (stereo not drawn) yielded an activity change, negative = inhibition of -2.18% [at 19.1 µM].
In the case of `Cc1nc([C@](C)(O)CO)sc1-c1cnc(N)c(O[C@H](C)c2cc(F)ccc2-n2nccn2)c1`, the activity change, negative = inhibition is reported as -0.524%.
For `C=C1C(=O)O[C@@H]2/C=C(\C)C(=O)/C=C/[C@](C)(O)C[C@@H](OC(=O)C(C)C)[C@@H]12`, the activity change, negative = inhibition was -3.22%.
In the case of `COc1cc2c(cc1OC)N1C(=O)C[C@]34C=CCN5CC[C@@H]2[C@@H](CC3)[C@]514`, the Potency is reported as “inactive”.
`CC(O)(CC(=O)O)CC(=O)OCc1ccc(O[C@@H]2O[C@H](CO)[C@@H](O)[C@H](O)[C@H]2O)cc1` (stereo partly drawn) gave an activity change, negative = inhibition of 2.07% [at 29.8 µM].
`CC1(C)[C@@H](O)CC[C@]2(C)[C@H]3CC=C4[C@@H]5C[C@](C)(C(=O)O)CC[C@]5(C)CC[C@@]4(C)[C@]3(C)CC[C@@H]12` was tested, and the Potency was 27.1 µM (active).
